Rab9 prom act – Rab9 promoter activation; Huh7 Rab9 promoter-luciferase reporter, luminescence, 24 h; Potency, µM (top dose mostly 9.22 µM), for inactives: top-dose activation, negative = inhibition, actives largely listed as activators; hit rate 2.8% among 320,000; AID 485297; note: % of control where 0% means no effect; nearly all actives have a fitted effect of over 60% in size
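Cell-based reporter: Huh7 stable for Rab9 promoter-driven luciferase, plated in reduced-serum medium with 10% FBS at 1500 cells/well, compound-treated 24 h at 37 °C, luminescence read after 10 min reagent.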
NPC1 promoter act – NPC1 promoter activation. Huh7 NPC1 promoter luciferase reporter, 24 h. Potency, µM (top dose mostly 9.22 µM), inactives show at the top dose activation, hits mostly activators. hit rate 2.4% among 320,000. AID 485313; note: % of control where 0% means no effect; nearly all actives have a fitted effect of over 60% in size
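Cells: Huh7 expressing luciferase under the NPC1 promoter, 1500/well. Seeded 2 h, compound added, incubated 24 h at 37 °C. Luciferase reagent, 10 min ambient, then luminescence.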
Luc counter – blocks Kinase-Glo luciferase, a counter-screen artifact; Q27757; Kinase-Glo luciferase, ATP luminescence, 8 min; Potency, µM (titrated, usually from 38.3 µM), for inactives: at the highest dose activity change, negative = inhibition, actives largely listed as inhibitors; hit rate 0.28% among 200,000; AID 1379; note: % is set by controls: 0 for no effect and ±100 for the full control effect; nearly all actives have a fitted effect of over 60% in size
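Kinase-Glo luciferase light output from ATP and luciferin was measured with 10 uM ATP, within the enzyme's linear range. Buffer: 50 mM imidazole pH 7.2, 50 mM KCl, 7 mM MgCl2, 0.01% Tween 20, 0.05% BSA; luminescence read after 8 min at ambient temperature.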
ELG1 genotoxic – genotoxicity induction in ELG1-luciferase HEK293T cells | HEK293T ELG1-luciferase reporter, luminescence, 16 h | Potency, µM (doses to about 46 µM), for the others: top-dose activity change, positive = activation, usual class: activators | hit rate 1.3% among 330,000 | AID 504466; note: % of control where 0% means no effect; nearly all actives have a fitted effect of over 60% in size
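Step 1: seed 2,000 HEK293T ELG1-luciferase cells per well. Step 2: add compound or DMSO, incubate 16 hr at 37 °C. Step 3: ONE-Glo, 30 min at room temperature, read luminescence.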
FLuc counter – firefly luciferase modulation, counter-screen for miR-21 project; purified FLuc, Km substrates, luminescence inhibition; Potency, µM (doses to about 57.5 µM), for the others: at the highest dose activity change, negative = inhibition, actives largely listed as inhibitors; hit rate 6.9% among 360,000; P08659;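 note: plate controls were vehicle for no effect and reference inhibitor for full effect; nearly all actives have a fitted effect of over 55% in size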
Target sequence (P08659 whole entry, looked up): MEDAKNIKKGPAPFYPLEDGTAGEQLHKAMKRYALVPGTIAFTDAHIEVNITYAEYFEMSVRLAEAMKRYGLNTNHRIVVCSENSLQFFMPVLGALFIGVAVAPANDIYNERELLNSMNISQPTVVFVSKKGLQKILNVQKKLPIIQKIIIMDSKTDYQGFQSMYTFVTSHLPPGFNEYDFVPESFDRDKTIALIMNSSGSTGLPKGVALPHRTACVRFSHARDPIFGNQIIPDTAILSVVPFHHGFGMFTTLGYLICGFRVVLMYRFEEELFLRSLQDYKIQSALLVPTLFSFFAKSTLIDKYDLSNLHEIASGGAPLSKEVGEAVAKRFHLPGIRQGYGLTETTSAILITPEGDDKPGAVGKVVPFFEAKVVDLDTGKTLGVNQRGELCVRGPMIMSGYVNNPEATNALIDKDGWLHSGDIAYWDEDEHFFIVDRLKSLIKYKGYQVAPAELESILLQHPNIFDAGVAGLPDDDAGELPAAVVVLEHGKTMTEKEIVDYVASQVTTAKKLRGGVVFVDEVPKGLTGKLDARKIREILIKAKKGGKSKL
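Biochemical qHTS of compounds, final roughly 60 µM downward over six points, against 10 nM purified firefly luciferase using Km concentrations of substrates (10 uM D-luciferin, 10 uM ATP) in Tris acetate pH 7.5 buffer; luminescence output.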
SMN2 splice up – increases expression of the SMN2 splice variant; HEK293 SMN2-luciferase splicing reporter, luminescence, 30-36 h; Potency, µM (top dose mostly 46.1 µM), inactives show top-dose activity change, positive = activation, actives largely listed as activators; hit rate 2.8% among 210,000; AID 1458; note: % of control where 0% means no effect; nearly all actives have a fitted effect of over 55% in size
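HEK293 cells carry an SMN2 minigene-luciferase reporter in which exon 7 inclusion puts luciferase in frame. Cells were seeded at 2000 cells/well, attached for 10-12 hours, then exposed to compounds for 30-36 hours at 37C before ONE-Glo luminescence.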
* hit, by the source's call; ? = inconclusive; nt = not tested or not shown; [ ] = another dose, or the depositor's remark. Only some compounds are listed: those with a hit (about 7.3% of all), similar ones and a draw of the others. Calls come from the whole dose curve; as a rule, active = well fitted curve in the direction sought with a large enough effect; inconclusive = small, poorly fitted or top-dose-only effect, or another doubt; inactive = no such curve, though single readings can be large; an effect the other way counts as inactive or inconclusive. Potency is the fitted concentration of half-maximal effect.

SMILES | Rab9 prom act | NPC1 promoter act | Luc counter | ELG1 genotoxic | FLuc counter | SMN2 splice up
Cc1cccc(OCc2cc(-c3ccccc3)no2)c1C | ? | ? | nt | ? | 12µM* | nt
O=c1c2ccccc2nc2c3ccccc3cnn12 | 2.2µM* | ? | -8% | ? | ? | ?
COc1ccc(S(=O)(=O)Nc2ccc3c(c2)CCCN3S(=O)(=O)c2ccc(C)cc2)cc1F | nt | nt | nt | nt | -1% | nt
CCn1c(CN2CCCCC2)nc2cc(NC(=O)COc3ccc(C(C)(C)C)cc3)ccc21 | nt | nt | nt | nt | 0% | nt
O=C(Nc1cc(Cl)ccc1N1CCOCC1)c1ccc(Br)o1 | 0.56µM* | 3.2µM* | nt | 1.2µM* | 0.85µM* | nt
O=C(NCC(c1cccnc1)N1CCc2ccccc21)C(=O)Nc1ccccc1F (centres undefined) | nt | nt | nt | nt | -18% | nt
O=C(O)c1ccccc1NS(=O)(=O)c1ccc(Cl)c(Cl)c1 | nt | nt | -2% | nt | nt | nt
CSc1ccc(CNC(=O)C2CCCN(S(=O)(=O)N(C)c3ccc(F)cc3)C2)cc1 (centres undefined) | nt | nt | nt | nt | -1% | -59%
O=[N+]([O-])c1ccc(Cc2nnc(-c3ccc(F)cc3)o2)cc1 | 1µM* | ? | 12% | -4% | -11% | 5%
Cc1cc(/C=N/Nc2nc(N)ncc2[N+](=O)[O-])c(C)n1-c1ccccc1F | -17% | ? | nt | ? | 0.048µM* | nt
O=C1C2C3C=CC(C3)C2C(=O)N1c1ccc2ccccc2n1 (centres undefined) | 2% | 1% | 4% | 1% | ? | -1%
CCCCc1nc2c(c3c1C[C@H](C)OC3)CN(S(=O)(=O)c1ccc(Cl)c3nonc13)CC2 | nt | nt | -7%[7.66 µM] | nt | nt | -10%[9.22 µM]
CCn1nnc2cc(C(=O)Nc3cccc(C)c3C)ccc21 | nt | nt | nt | nt | -7% | nt
CC(=O)c1ccc(NC(=O)Nc2cccc(Cl)c2)cc1 | 1.3µM* | 1.4µM* | -2% | ? | 17µM* | 11µM*
Cc1ccc(NC(=O)c2ccc(Cl)nc2)cc1 | ? | 1% | 0% | 28% | ? | ?
Cc1ccc(NC(=O)Cc2noc3ccccc23)cc1 | ? | ? | -1% | ? | 21µM* | ?
Cc1ccccc1/C=C/c1nc2ccccc2c(=O)[nH]1 | 1.4µM* | ? | nt | 10µM* | 2.1µM* | nt
COc1ccc(-c2cn3nc(N4CCCC(C(=O)Nc5cc(C)cc(C)c5)C4)sc3n2)cc1 (centres undefined) | nt | nt | nt | nt | -19% | nt
O=C(CN1CCN(c2ccccn2)CC1)Nc1ccc2ccccc2c1 | 21% | 11% | -4% | ? | 17µM* | -22%
Cc1ccc2occ(CC(=O)Nc3c(C(=O)Nc4ccc(Cl)cc4)oc4ccccc34)c2c1 | nt | nt | nt | nt | -16% | 37%
C/C(=C\C(=O)c1ccccc1)Nc1ccc2c(c1)OCO2 | 4µM* | 2.8µM* | -3% | ? | 3.8µM* | 22µM*
CCC(C)NC(=O)Cn1ncc2c(C)n(Cc3ccc(F)cc3)c(C)c2c1=O (centres undefined) | nt | nt | nt | nt | -10% | 2%
CC(Oc1ccc(Cl)cc1Cl)C(=O)Nc1ccc2oc(-c3ccncc3)nc2c1 (centres undefined) | -9% | -8% | -1% | -8% | -1% | nt
O=C(NCC1CCCO1)c1cc(-c2ccccc2F)no1 (centres undefined) | 2.8µM* | ? | nt | ? | 15µM* | nt
COc1ccc(OCC(=O)Nc2cccc(C(C)=O)c2)cc1 | 7% | 7% | -4% | -2% | ? | -23%
SMILES | Rab9 prom act | NPC1 promoter act | Luc counter | ELG1 genotoxic | FLuc counter | SMN2 splice up
Cc1cccc(N/N=C/c2ccc(O)c(O)c2O)c1 | -2% | -4% | nt | -4% | ? | nt
O=C(CCS(=O)(=O)c1ccccc1)Nc1nc2cc3c(cc2s1)OCCO3 | 19% | 18% | nt | ? | 7.6µM* | nt
Nc1c(C(=O)c2cccs2)oc2ccccc12 | 27% | ? | -3% | 18% | 15µM* | ?
Cc1nc2oc3ccc(F)cc3c(=O)c2cc1C(=O)O | -7% | -1% | nt | 6% | ? | nt
COC(c1ccccc1)c1nnc(CCC(=O)N(C)C(C2CC2)C2CC2)o1 (centres undefined) | 2.8µM* | ? | 8% | ? | 13µM* | nt
CO[C@@H]1/C=C\O[C@]2(C)Oc3c(C)c(O)c4c(O)c(cc(O)c4c3C2=O)NC(=O)/C(C)=C\C=C/[C@H](C)[C@@H](O)[C@H](C)[C@H](O)C(C)[C@H](OC(C)=O)[C@@H]1C (some centres undefined) | nt | nt | 0%[7.66 µM] | nt | nt | 4%[9.22 µM]
CCOC(=O)c1cnc2ccc(C)cc2c1Sc1ccc(F)cc1 | 19% | 10% | -2% | -2% | 24µM* | -7%
O=C(/C=C/c1ccccc1[N+](=O)[O-])Nc1cccnc1 | 2.8µM* | ? | -1% | 11% | 15µM* | 14µM*
COC(=O)CSc1ncnc2c1sc1nc3c(cc12)COC(C)(C)C3 | ? | 25% | 0% | -9% | ? | 22%
CCN(CC)S(=O)(=O)c1cccc(C(=O)Nc2ccc3c(c2)OCO3)c1 | ? | ? | -5% | 6% | 15µM* | ?
Cc1c(Cl)cnc(NC(=O)CSc2nnc3ccccn23)c1Cl | ? | 21% | 3% | 18µM* | ? | ?
CCOc1ccccc1C(=O)N[C@H](C(=O)OCc1cc(=O)oc2cc(C)ccc12)C(C)C | -5% | 1% | 4% | -1% | ? | 1%
O=C(CCSCc1ccccc1F)N1CCN(c2ccccn2)CC1 | ? | 24% | 0% | 18µM* | 19µM* | ?
COc1ccccc1CNC(=O)CCCCn1c(=O)c2ccccc2n(CC(=O)Nc2cccc(Cl)c2)c1=O | nt | nt | nt | nt | 0% | -17%
CCCC1=Nc2cc(C(=O)NCc3ccccc3)ccc2Sc2ccccc21 | nt | nt | nt | nt | -11% | -20%
COc1cc(NC(=O)Nc2cccc(Cl)c2)c(C(=O)O)cc1OC | -3% | -7% | nt | 6% | 27µM* | nt
COC(=O)COc1cccc(NC(=O)c2ccc(C)cc2)c1 | -1% | -7% | -12% | 3% | 12µM* | -3%
CCc1nc2sc3c(O)cc(=O)[nH]c3c2cc1C | -1% | 0% | nt | -1% | 15µM* | nt
Cc1cc(NC(=O)c2ccco2)ccc1NC(=O)Cc1cccs1 | 11% | 14% | -5% | 13% | 15µM* | 18%
CC(=O)c1ccc(NC(=O)c2cccc(N3C(=O)c4ccccc4C3=O)c2)cc1 | 11% | 4% | nt | 7% | 3% | nt
CCc1ccccc1NC(=O)Cn1c(=O)n(Cc2ccc(OC)cc2)c(=O)c2oc3ccccc3c21 | nt | nt | nt | nt | 1% | nt
COc1c(C(=O)Nc2nnc(C3CC3)s2)csc1Cl | 4µM* | 4.5µM* | nt | ? | ? | nt
O=C(Nc1c(Cl)cccc1Cl)c1cccc2c1C(=O)N(C1CCCCC1)C2 | nt | nt | nt | nt | 0% | 7%
Cc1cc(NC(=O)CSc2nc(-c3ccc(Cl)cc3)cs2)no1 | -1% | 0% | 5% | 0% | 0% | -4%
CN1CCN(c2oc(/C=C/c3ccc(F)cc3)nc2C#N)CC1 | nt | nt | nt | nt | -6% | -11%
O=C1c2ccccc2NC(c2cnc3ccccc3n2)N1O (centres undefined) | 0.89µM* | 1.3µM* | -17% | ? | 2.4µM* | 11µM*
